Unmarked numbers belong to inactive results. The source made the active and inactive calls. How the calls were made is not given here.
System: HIV-1 nucleocapsid protein NCp7 (binding to TG oligonucleotide)
Test: HIV Nucleocapsid (AID 346);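 further: potency is for inhibitors that block NC binding and lower polarization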
Conditions: HIV-1 NC / fluorescein-TGTGTGTG probe, fluorescence polarization
Method in brief: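 Fluorescence polarization binding of 100 nM HIV-1 NC to 10 nM fluorescein-labelled TG4xF oligonucleotide. Buffer was Hepes pH 7.5 with 250mM NaCl, 1uM ZnCl2, TCEP and 2-mercaptoethanol. Compounds were incubated 1 hr at room temperature before the read.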
Potency means the concentration at half of the fitted maximal effect.

Compound	Potency
O=C(c1cc(C(F)(F)F)cc(C(F)(F)F)c1)N1CCC2(CCN(Cc3ccccc3)CC2)CC1	> 20 µM
CCNc1ncc2nc(-c3cccs3)c(=O)n(CCC#N)c2n1	6.37 µM (active)
COc1ncc2nc(-c3cn(C)c4ccccc34)c(=O)n(Cc3ccc(F)cc3)c2n1	> 20 µM
N#Cc1cccc(NC(=O)N2CC[C@@]3(CCCN(C(=O)c4ccco4)C3)C2)c1	> 20 µM
O=C(c1cccc(F)c1)N1CCC2(CC1)CN(c1ccccn1)C2	> 20 µM
COc1ccc(Oc2ncc3nc(-c4cc(F)cc(F)c4)c(=O)n(CCC#N)c3n2)cc1	> 20 µM
Cc1nc2cnc(Nc3ccccc3)nc2n(C[C@H]2CCCO2)c1=O	> 20 µM
Cn1cc(-c2nc3cnc(Oc4ccccc4)nc3n(C)c2=O)c2ccccc21	> 20 µM
FC(F)(F)c1ccccc1-c1nc(NC2CCNCC2)c2ccccc2n1	> 20 µM

— PubChem BioAssay (NCATS)
